# This is a sample that favours compounds with a hit; in the whole collection about 3.9% have one here.
# D1 potentiator: potentiators of human D1 dopamine receptor; P21728; HEK293 TREx D1 cells, calcium flux, dopamine EC20 potentiation; potentiation, % at 10 µM; 0.036% of 360,000 active; AID 504651; in the data active means potentiation above about 30%; further: 0% is about no effect
# D1 agonist: activates the human D1 dopamine receptor; activation, % at 2 µM; HEK293 T-REx D1 cells, calcium flux, agonist mode; P21728; 1% of 360,000 active; in the data active means activation above about 30%; further: 0% is about no effect
#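 Tetracycline-induced HEK293 TREx D1 cells, force-coupled to calcium signalling, were dye-loaded with a no-wash calcium kit. Compound was pin-added after a 10 s baseline. Fluorescence was read kinetically at 1 cycle/s for 180 s, with calcium rises flagged as agonism.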
# GALK inhibitor: inhibitors of human galactokinase | 0.007% of 270,000 active | P51570 | Purified GALK, Kinase-Glo residual ATP luminescence | AID 1868 | Potency, µM (titrated, usually from 57.5 µM), for inactives: at the top dose activity change, negative = inhibition, most hits filed as inhibitors; further: potency means the concentration at half of the fitted maximal effect; on the % scale 0 is the no-effect control and ±100 the full control effect
#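 GALK at 5 nM final was combined with compound, 35 uM ATP and 100 uM galactose in HEPES pH8.0 with MgCl2 and DTT. The reaction ran one hour at room temperature before luminescent ATP detection.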
# D1 antag: human D1 dopamine receptor antagonism; activity change, negative = inhibition, % at 10 µM; 3.2% of 360,000 active; HEK293 TREx D1 cells, calcium flux, dopamine EC80; active compounds read low; P21728; in the data active means activity change below about -30%; further: on the % scale 0 is the no-effect control and ±100 the full control effect
#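 HEK293 T-REx cells expressing inducible, force-coupled D1 receptor; no-wash Ca dye, 30–90 min RT. Cmpd → 180 s read at 1 Hz → EC80 DA → 180 s read.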
# USP2a inh: USP2a (human) protease inhibition. Potency, µM (highest dose often 38.3 µM), for inactives: top-dose activity change, negative = inhibition, most hits filed as inhibitors. O75604. 0.01% of 330,000 active. USP2 core, Ub-CHOP2 coupled fluorogenic reporter, 485/531. AID 463254;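 further: potency means the concentration at half of the fitted maximal effect; plate controls were DMSO wells for no effect and full inhibition by NEM control for full effect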
# Target sequence (O75604 whole entry, looked up): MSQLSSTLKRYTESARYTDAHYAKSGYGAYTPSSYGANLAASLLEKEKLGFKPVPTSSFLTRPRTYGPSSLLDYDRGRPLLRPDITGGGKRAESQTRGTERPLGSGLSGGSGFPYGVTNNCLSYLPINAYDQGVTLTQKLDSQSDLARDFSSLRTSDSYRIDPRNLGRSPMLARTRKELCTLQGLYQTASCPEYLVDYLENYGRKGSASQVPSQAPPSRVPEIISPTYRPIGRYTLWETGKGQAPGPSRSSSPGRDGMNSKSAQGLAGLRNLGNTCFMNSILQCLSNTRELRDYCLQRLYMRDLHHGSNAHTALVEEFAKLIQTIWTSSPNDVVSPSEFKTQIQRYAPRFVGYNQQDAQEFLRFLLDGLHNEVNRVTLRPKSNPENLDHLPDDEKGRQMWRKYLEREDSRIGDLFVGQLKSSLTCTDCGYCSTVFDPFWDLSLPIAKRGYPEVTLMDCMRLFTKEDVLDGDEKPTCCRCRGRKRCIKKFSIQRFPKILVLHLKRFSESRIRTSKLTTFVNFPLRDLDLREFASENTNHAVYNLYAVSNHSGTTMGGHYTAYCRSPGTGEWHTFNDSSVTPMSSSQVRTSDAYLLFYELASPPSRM
#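 USP2 core (10nM final) preincubated 30min RT with compound in 20mM Tris-HCl pH 8.0, 2mM CaCl2, 2mM beta-mercaptoethanol, 0.05% CHAPS; 25nM Ub-CHOP2 plus 25nM reporter substrate added, fluorescence (Ex485/Em531) read after 60min.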
# Eya2 phos inh: Eya2 (human) phosphatase inhibition | recombinant Eya2, OMFP fluorescence dephosphorylation (OMFP is methylfluorescein phosphate) | Potency, µM (highest dose often 76.9 µM), without a hit: at the top dose activity, negative = inhibition, most hits filed as inhibitors | 0.006% of 330,000 active; further: potency means the concentration at half of the fitted maximal effect; on the % scale 0 is the no-effect control and ±100 the full control effect
#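 Eya2 (0.2 uM) preincubated 10 min at ambient with compound, then OMFP substrate added at 50 uM; 10 min reaction in 50 mM HEPES pH 7.5, 50 mM NaCl, 5 uM MgCl2, 0.05% BSA, 1 mM DTT. Fluorescence read at Ex 485/Em 525 nm.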
# * = called active by the depositor; ? = inconclusive; / = no result given; ! = not active in a repeat. Unless noted, the call rests on the fitted dose curve; in most records, active means well fitted inhibition curve with a large enough effect; inconclusive means small, poorly fitted or top-dose-only effect, or effect the other way; inactive means flat fitted curve, though single readings scatter.
SMILES,D1 potentiator,D1 agonist,GALK inhibitor,D1 antag,USP2a inh,Eya2 phos inh
Cc1nn(S(=O)(=O)c2cccs2)c(C)c1Sc1ccc([N+](=O)[O-])cc1,5.1,0.4,-1.4%,-5.0,-4.5%,-1.8%
CCCn1nc(C(=O)NCc2ccccn2)c2ccccc2c1=O,-22.9,1.7,-0.9%,-38.9*,-0.8%,-25.3%
Cc1noc(C)c1C(=O)Nc1nc(-c2cc(F)ccc2F)cs1,-2.7,1.9,/,-32.0*,0.6%,-23.0%
Cc1noc2ncnc(NCc3cccc(Cl)c3)c12,-5.9,29.9,/,-35.5*,/,/
O=C(NCCc1ccccc1)c1ccc(CSc2nc3ccncc3n2Cc2ccccc2F)cc1,-7.8,7.0,/,-3.7,/,/
COc1ccc(OCc2nc3ccccc3[nH]2)cc1,-6.3,0.8,0.0%,-1.6,-0.4%,-17.9%
CCCCN(C)C(=O)C1CCC(CNS(=O)(=O)c2ccc3c(c2)CC(C)N3C(C)=O)CC1 (configuration not stated),-8.8,2.2,-3.1%,-35.8*!,-1.8%,0.0%
O=c1oc2c(O)cccc2cc1-c1nc2ccccc2[nH]1,9.1,408.4*,/,-4.6,?,?
Clc1ccc(SCCCCN2CCNCC2)cc1,-4.2,119.8*,-0.1%,-44.6*,-3.0%,2.4%
COc1ccc(NS(=O)(=O)c2cccc(C(=O)OCC(=O)Nc3cc(C)on3)c2)cc1,-1.9,9.3,-0.2%,-14.8,0.9%,19.1%
CCN1CCc2c(sc(NC(=O)c3ccc(S(=O)(=O)N4CCCC(C)C4)cc3)c2C(=O)OC)C1 (configuration not stated),-1.6,-2.0,/,16.8,/,/
CCOC(=O)c1sc(Nc2nc3ccc(OC)cc3s2)cc1C,-4.3,4.3,-1.7%,-35.7*,-13.5%,-4.5%
CN1CCN(C(=O)c2cccc(COc3cc(Cl)ccc3Cl)c2)CC1,-13.6,1.9,-0.3%,-42.9*,3.6%,-2.6%
CCN(CC)c1ccc(NC(=O)C(Cc2ccccc2)NS(=O)(=O)c2ccc(Br)s2)c(C)c1 (configuration not stated),-1.4,1.5,/,7.9,/,/
N#Cc1c(-c2cccnc2)c2c([nH]c1=O)-c1ccccc1OC2,2.7,0.7,5.5%,-31.1*,1.2%,14.6%
O=C(Cn1c(=O)n(-c2ccc(F)c(Cl)c2)c(=O)c2sc3ccccc3c21)NC1CCCCC1,-1.8,3.6,/,6.2,/,/
COCc1cc(C)nc(SCC(=O)NC2CCCCC2C)c1C#N (configuration not stated),3.1,4.8,6.2%,10.6,2.3%,1.2%
Cc1ccc(C)c(N2CCN(c3nc4c(S(=O)(=O)c5ccccc5)nnn4c4ccc(Cl)cc34)CC2)c1,-0.9,0.0,/,0.8,/,/
CCN(CC)C(=O)CC(c1cc(OC)c(OC)c(OC)c1)c1c(OC)cc(OC)c2c(-c3ccccc3)cc(=O)oc12 (configuration not stated),-9.4,1.7,-3.8%,-100.4*,1.1%,-10.0%
Cc1ccc(S(=O)(=O)N2CCCCC2)cc1NC(=O)CSc1nnnn1C,-0.2,1.8,1.6%,-3.2,4.5%,-2.0%
CCNc1c(NC(=O)c2cc(OCC)c(OCC)c(OCC)c2)c(=O)oc2ccccc12,-2.9,1.4,/,-1.3,/,/
CCNC(=O)C/C(C)=N/NC(=O)C12CC3CC(CC(C3)C1)C2,-4.3,0.5,/,-31.9*,-0.1%,8.9%
O=C(CNC(=O)c1ccccc1F)N/N=C/c1cc(Br)ccc1OC(=O)/C=C/c1ccco1,-0.6,3.9,-0.1%,-4.4,1.5%,1.1%
CCOC(=O)c1cc(OC(=O)c2cccc(F)c2)n(-c2ccccc2)n1,-0.1,-0.6,/,-7.9,/,/
N#Cc1c(-c2ccc(C(F)(F)F)cc2)cc(-c2ccccc2)[nH]c1=S,-5.5,0.7,-0.4%,-30.9*,-0.3%,-18.3%
SMILES,D1 potentiator,D1 agonist,GALK inhibitor,D1 antag,USP2a inh,Eya2 phos inh
CC1(CCc2ccc3c(c2)OCO3)NC(=O)c2ccccc2N1 (configuration not stated),-6.2,1.6,-0.8%,-9.0,-1.1%,5.8%
O=C(c1ccc(F)cc1)N1c2nc(-c3ccco3)nn2C2(CCCCC2)[C@@H]2CCCC[C@@H]21,0.2,2.0,/,8.4,/,/
COc1ccccc1CNS(=O)(=O)c1ccc2c(c1)NC(=O)CC(=O)N2,-3.2,1.6,/,-32.6*,/,/
COc1cccc(/C=C/c2nc(C#N)c(NC3CCCCC3)o2)c1,4.0,0.9,/,17.6,/,/
CN(C)c1ccc(N=C/C=C2/N(C)c3ccccc3C2(C)C)cc1,-12.2,22.4,/,-30.3*,-1.7%,-3.8%
CO/N=C(\Cn1ncc(N2CCCC2)c(Cl)c1=O)c1ccc(Cl)cc1,-3.4,3.9,2.6%,-46.1*,2.3%,-16.3%
CC(C)(C)OC(=O)NCc1nnc(C(C(=O)OCc2ccccc2)c2ccccc2)s1 (configuration not stated),-6.5,1.2,/,-18.2,/,/
CC(NC(=O)c1ccc(=O)oc1)c1ccccc1 (configuration not stated),-8.2,0.6,0.8%,-33.6*,3.6%,13.6%
Cc1cc(-c2ccccc2)nc2cc(C(=O)Nc3ccc(Cl)c(Cl)c3)nn12,2.6,2.1,/,2.5,/,/
Cc1cc(=O)n2[nH]c(NCc3ccc(F)cc3)nc2n1,0.4,1.6,/,12.9,/,/
O=C(NC1CCCCC1)C1CCCN(S(=O)(=O)c2cccc3cccnc23)C1 (configuration not stated),-9.6,0.5,-4.8%,-30.2*,2.3%,17.3%
